About 79,000 compounds went through this panel and 15% of them were active in at least one assay; those are over-represented in the sample as a whole. The source made the active and inactive calls. Cut-off read from the data, not from the text of the source: active = growth inhibition above about 70%; inactive = the rest.
What was measured:
[1] = NCI Yeast Anticancer Drug Screen. Data for the rad50 strain (AID 155);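 note: 0% = growth of vehicle-only cultures of the same strain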; conditions: S. cerevisiae rad50 strain growth inhibition, active compounds read high; at 50.0 µM unless noted
Outline: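 Genetically altered yeast (DNA repair pathway); compound treatment; growth inhibition vs vehicle ctrl.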

[2] = NCI Yeast Anticancer Drug Screen. Data for the mec2-1 strain (AID 157); conditions: S. cerevisiae mec2-1 strain, active compounds read high; at 50.0 µM unless noted
Outline: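 Strain: mec2-1 (DNA repair/cell cycle alteration). Compound exposure, then growth measured; inhibition expressed relative to vehicle.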

[3] = NCI Yeast Anticancer Drug Screen. Data for the sgs1 mgt1 strain (AID 161);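 note: 0% = growth of cultures given vehicle only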; conditions: S. cerevisiae sgs1 mgt1 strain, active compounds read high; at 50.0 µM unless noted
Outline: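 Read-out: growth inhibition vs vehicle controls. Cells: mutant yeast strain deficient in DNA damage repair.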

[4] = NCI Yeast Anticancer Drug Screen. Data for the cln2 rad14 strain (AID 165);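 note: 0% = growth equal to vehicle treated cultures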; conditions: S. cerevisiae cln2 rad14 strain, active compounds read high; at 50.0 µM unless noted
Outline: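 Compounds are applied to the cln2 rad14 yeast strain, and growth is then compared with that of vehicle-treated cultures to give inhibition.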

[5] = NCI Yeast Anticancer Drug Screen. Data for the bub3 strain (AID 167); conditions: S. cerevisiae bub3 mutant strain, active compounds read high; at 50.0 µM unless noted
Outline: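 Yeast carrying a defined mutation is treated with each compound, and growth is compared with that of vehicle-exposed cells to give inhibition.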

[6] = NCI Yeast Anticancer Drug Screen. Data for the mlh1 rad18 strain (AID 175); conditions: S. cerevisiae mlh1 rad18 strain growth inhibition, active compounds read high; at 50.0 µM unless noted
Outline: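 Read-out is yeast growth inhibition, calculated against vehicle-only controls. The compound was applied to a strain engineered with DNA damage repair alterations.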

Measured: growth inhibition

C/C(CCCCCCCCCCCC/C(C)=N\Nc1ccc([N+](=O)[O-])cc1[N+](=O)[O-])=N/Nc1ccc([N+](=O)[O-])cc1[N+](=O)[O-]
inactive: [1] -15.8% | [2] 5.25% | [3] -3.2% | [4] 27.2% | [5] 2.3% | [6] 31.6%

O=C(c1ccccc1)c1ccc(O)cc1
inactive: [1] 3.5% | [2] 3.05% | [3] 21.4% | [4] 13.9% | [5] -1.75% | [6] 24.9%

S=c1[nH]nc(-c2n[nH]c3ccccc23)o1
inactive: [1] 3.3% | [2] 3.6% | [3] 5.9% | [4] -51.3% | [5] -3% | [6] 1.25%

COc1ccc2[nH]c3cc4c(=O)c5cc(OC)ccc5[nH]c4cc3c(=O)c2c1
inactive: [1] -31.6% | [2] -15.8% | [3] -6.2% | [4] 5.05% | [5] -2.9% | [6] -37.6%

— PubChem BioAssay (NCI)
